# Measurements taken from PubChem BioAssay (EPA / NIEHS).
# Inconclusive results are not listed. Calls of active or inactive are those of the source. The calls were made as follows: active = hit-call score of the fitted dose curve at least 0.9, where 1 is the maximum; inconclusive = response in the unintended direction; inactive = score below 0.9.
# Tests used:
# [1] = ATG_XTT_Cytotoxicity: Cytotoxicity Assessment in the Attagene TRANS-FACTORIAL HepG2 Assay (AID 2283584)
# Summary of the method: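 HepG2 human liver cells, transiently transfected with multiple GAL4-UAS reporter units, were dosed and read at 24 h by XTT as cell number. Loss of signal was fitted relative to DMSO negative control baseline.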
# [2] = TOX21_p53_BLA_p2_viability: Viability Assessment in the Tox21 HCT-116 p53 Agonism Beta-lactamase Assay, Phase 2 (AID 2283591);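 also: compound exposure lasted 16 h at 37 °C; actives lower the ATP signal meaning cytotoxicity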
# Summary of the method: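 Cytotoxicity readout: CellTiter-Glo ATP luminescence, 30 min at room temperature, after the beta-lactamase read. Cells were HCT116 exposed 16 h at 37C to compounds pin-transferred at 217-fold dilution from DMSO stocks.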
# [3] = molecular target: Cellular tumor antigen p53 (Homo sapiens) (UniProt P04637); assay: TOX21_p53_BLA_p2_ratio: Tox21 HCT-116 p53 Agonism Beta-lactamase Assay, Ratio, Phase 2 (AID 2283592)
# Summary of the method: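 Ratio endpoint: beta-lactamase cleavage of CCF4-AM, blue (460 nm) over green (530 nm). HCT116 reporter line; 16 h treatment, 37C; substrate 2 h RT.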
# [4] = TOX21_p53_BLA_p3_viability: Viability Assessment in the Tox21 HCT-116 p53 Agonism Beta-lactamase Assay, Phase 3 (AID 2283593);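 also: cells exposed to compound for 16 h before reading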
# Summary of the method: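 Cellular ATP was quantified by CellTiter-Glo luminescence, read after 30 min at room temperature. Beforehand, HCT116 cells (4000/well) received compound 5 h post-seeding, 217-fold diluted from DMSO, then incubated 16 h at 37C.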
# [5] = TOX21_p53_BLA_p4_viability: Viability Assessment in the Tox21 HCT-116 p53 Agonism Beta-lactamase Assay, Phase 4 (AID 2283597);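 also: hits lower the luminescence signal meaning cytotoxicity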
# Summary of the method: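 Cytotoxicity was inferred from loss of CellTiter-Glo luminescence. HCT116 cells had been dosed with compounds after 5 h plating, incubated 16 h at 37C and 5% CO2, and exposed to the CCF4-AM substrate for 2 h.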
# [6] = TOX21_p53_BLA_p5_viability: Viability Assessment in the Tox21 HCT-116 p53 Agonism Beta-lactamase Assay, Phase 5 (AID 2283600)
# Summary of the method: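 Luciferase-coupled ATP quantitation of cells treated for 16 h (37C, 5% CO2) with test chemicals delivered in DMSO via a 217-fold dilution; 4000 cells/well; reagent incubated 30 min at room temperature before luminescence reading.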
# [7] = molecular target: Cellular tumor antigen p53 (Homo sapiens) (UniProt P04637); assay: TOX21_p53_BLA_p4_ratio: Tox21 HCT-116 p53 Agonism Beta-lactamase Assay, Ratio, Phase 4 (AID 2283601)
# Summary of the method: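 Signal is the blue/green (460nm/530nm) ratio of cleaved versus uncleaved CCF4-AM substrate, read after 2 h substrate loading. Cells were HCT116 carrying the p53-responsive beta-lactamase reporter, dosed 16 h at 37C, 5% CO2; CellTiter-Glo measured in parallel.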
# [8] = molecular target: Cellular tumor antigen p53 (Homo sapiens) (UniProt P04637); assay: TOX21_p53_BLA_p5_ratio: Tox21 HCT-116 p53 Agonism Beta-lactamase Assay, Ratio, Phase 5 (AID 2283599)
# Summary of the method: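 Beta-lactamase reporter ratio (blue 460 nm over green 530 nm, 405 nm excitation) after 2 h CCF4-AM loading, in HCT-116 cells exposed 16 h at 37 C to compounds pinned at 217-fold dilution. Increases relative to DMSO baseline scored.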
# [9] = molecular target: Cellular tumor antigen p53 (Homo sapiens) (UniProt P04637); assay: TOX21_p53_BLA_p3_ratio: Tox21 HCT-116 p53 Agonism Beta-lactamase Assay, Ratio, Phase 3 (AID 2283596)
# Summary of the method: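 Cells were seeded at 4000/well, rested 5 h at 37C, then dosed with DMSO compound solutions (217-fold dilution) for 16 h. CCF4-AM substrate was loaded for 2 h at room temperature, and the 460/530 nm emission ratio was fitted for gain of signal versus DMSO.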
# Cellular tumor antigen p53 (Homo sapiens), sequence (P04637 whole entry, looked up): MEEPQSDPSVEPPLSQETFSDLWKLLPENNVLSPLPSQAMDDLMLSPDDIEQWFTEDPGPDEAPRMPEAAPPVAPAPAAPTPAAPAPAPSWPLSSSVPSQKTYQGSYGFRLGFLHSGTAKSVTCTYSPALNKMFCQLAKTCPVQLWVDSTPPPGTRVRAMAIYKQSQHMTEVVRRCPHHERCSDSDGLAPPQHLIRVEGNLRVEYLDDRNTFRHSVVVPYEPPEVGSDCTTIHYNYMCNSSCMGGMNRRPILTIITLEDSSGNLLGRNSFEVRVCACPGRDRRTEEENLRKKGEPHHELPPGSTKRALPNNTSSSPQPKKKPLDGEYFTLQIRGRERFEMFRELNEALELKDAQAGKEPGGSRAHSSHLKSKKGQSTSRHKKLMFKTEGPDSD
structure (smiles),measurement,setting,value
CCC1(c2ccccc2)C(=O)NCNC1=O,outcome,[1],inactive
same,outcome,[2],inactive
same,outcome,[3],inactive
same,outcome,[4],inactive
same,outcome,[5],inactive
same,outcome,[6],inactive
same,outcome,[7],inactive
COc1ccccc1[N+](=O)[O-],outcome,[1],inactive
same,outcome,[2],inactive
same,outcome,[3],inactive
same,outcome,[4],inactive
same,outcome,[8],inactive
same,outcome,[7],inactive
CCCCCC(=O)CC,outcome,[1],inactive
same,outcome,[2],inactive
same,outcome,[3],inactive
same,outcome,[4],inactive
same,outcome,[8],inactive
same,outcome,[6],inactive
same,outcome,[7],inactive
CC(=O)c1c(C)c([N+](=O)[O-])c(C(C)(C)C)c([N+](=O)[O-])c1C,outcome,[1],inactive
same,outcome,[2],inactive
same,outcome,[3],inactive
same,outcome,[4],inactive
same,outcome,[5],inactive
same,outcome,[8],inactive
same,outcome,[6],inactive
same,outcome,[7],inactive
C#CC(C)(O)CC(C)C (stereo not given),outcome,[1],inactive
same,outcome,[2],inactive
same,outcome,[3],inactive
same,outcome,[4],inactive
same,outcome,[8],inactive
same,outcome,[6],inactive
CC(Oc1cc(Cl)ccc1Cl)C(=O)O (stereo not given),outcome,[1],inactive
same,outcome,[2],inactive
same,outcome,[3],inactive
same,outcome,[4],inactive
same,outcome,[6],inactive
CCCCC(CC)C(=O)OC(C)C (stereo not given),outcome,[1],inactive
same,outcome,[2],inactive
same,outcome,[3],inactive
same,outcome,[9],inactive
same,outcome,[8],inactive
same,outcome,[6],inactive
same,outcome,[7],inactive
CC(C)CCOC(=O)c1ccccc1,outcome,[1],inactive
same,outcome,[2],inactive
same,outcome,[3],inactive
same,outcome,[4],inactive
same,outcome,[8],inactive
same,outcome,[6],inactive
same,outcome,[7],inactive
Cc1cccc(Nc2ccccc2)c1,outcome,[1],inactive
same,outcome,[2],inactive
same,outcome,[3],inactive
same,outcome,[9],inactive
same,outcome,[5],inactive
same,outcome,[8],inactive
same,outcome,[7],inactive
C=C(C)CNCC,outcome,[1],inactive
same,outcome,[2],inactive
same,outcome,[3],inactive
same,outcome,[9],inactive
same,outcome,[5],inactive
same,outcome,[8],inactive
same,outcome,[7],inactive
OCc1ccc(Cl)cc1Cl,outcome,[1],inactive
same,outcome,[2],inactive
same,outcome,[3],inactive
same,outcome,[9],inactive
same,outcome,[5],inactive
same,outcome,[8],inactive
same,outcome,[6],inactive
same,outcome,[7],inactive
Cc1ccc2c(c1)C(=O)OC2=O,outcome,[1],inactive
same,outcome,[2],inactive
same,outcome,[3],inactive
same,outcome,[4],inactive
same,outcome,[5],inactive
same,outcome,[8],inactive
same,outcome,[6],inactive
same,outcome,[7],inactive
CN1C(=O)c2ccccc2C1=O,outcome,[1],inactive
same,outcome,[2],inactive
same,outcome,[3],inactive
same,outcome,[4],inactive
same,outcome,[5],inactive
same,outcome,[8],inactive
same,outcome,[6],inactive
same,outcome,[7],inactive
[Cl][Au]([Cl])[Cl],outcome,[1],inactive
same,AC50,[2],45.6 µM (active)
same,AC50,[3],74.1 µM (active)
same,AC50,[4],75.1 µM (active)
same,AC50,[5],70.7 µM (active)
same,outcome,[8],inactive
same,outcome,[6],inactive
same,AC50,[7],37.8 µM (active)
OCc1cccc(Oc2ccccc2)c1,outcome,[1],inactive
same,outcome,[2],inactive
same,outcome,[3],inactive
same,outcome,[4],inactive
same,outcome,[5],inactive
same,outcome,[8],inactive
same,outcome,[6],inactive
same,outcome,[7],inactive
OCCCCC(O)CO (stereo not given),outcome,[1],inactive
same,outcome,[2],inactive
same,outcome,[3],inactive
same,outcome,[4],inactive
same,outcome,[5],inactive
same,outcome,[8],inactive
same,outcome,[6],inactive
same,outcome,[7],inactive
CCOCCOCCOCC,outcome,[1],inactive
same,outcome,[2],inactive
same,outcome,[3],inactive
same,outcome,[4],inactive
same,outcome,[8],inactive
CC(C)C(OC(=O)c1ccccc1)C(C)(C)COC(=O)c1ccccc1 (stereo not given),outcome,[1],inactive
same,outcome,[2],inactive
same,outcome,[3],inactive
same,outcome,[4],inactive
same,outcome,[5],inactive
same,outcome,[8],inactive
same,outcome,[6],inactive
CC1(C)O[C@@H]2C[C@H]3[C@@H]4CCC5=CC(=O)C=C[C@]5(C)[C@@]4(F)[C@@H](O)C[C@]3(C)[C@]2(C(=O)CO)O1,outcome,[1],inactive
same,outcome,[2],inactive
same,outcome,[3],inactive
same,outcome,[4],inactive
same,outcome,[5],inactive
same,outcome,[8],inactive
same,outcome,[6],inactive
same,outcome,[7],inactive
CCOC(=O)COC(=O)c1cc(Oc2ccc(C(F)(F)F)cc2Cl)ccc1[N+](=O)[O-],outcome,[1],inactive
same,outcome,[2],inactive
same,outcome,[3],inactive
same,outcome,[4],inactive
same,outcome,[5],inactive
same,outcome,[6],inactive
COC(=O)c1ccc(C)cc1C1=NC(C)(C(C)C)C(=O)N1 (stereo not given) (tested in a mixture with another compound),outcome,[1],inactive
same,outcome,[2],inactive
same,outcome,[3],inactive
same,outcome,[9],inactive
same,outcome,[5],inactive
same,outcome,[6],inactive
CC1CC(O)CC(C)(C)C1 (stereo not given),outcome,[1],inactive
same,outcome,[2],inactive
same,outcome,[3],inactive
same,outcome,[4],inactive
same,outcome,[5],inactive
same,outcome,[8],inactive
same,outcome,[6],inactive
same,outcome,[7],inactive
C#CC(C)N(C)C(=O)Nc1ccc(Cl)cc1 (stereo not given),outcome,[1],inactive
same,outcome,[2],inactive
same,outcome,[3],inactive
same,outcome,[5],inactive
same,outcome,[8],inactive
same,outcome,[6],inactive
same,outcome,[7],inactive
CCCCSCCCC,outcome,[1],inactive
same,outcome,[2],inactive
same,outcome,[3],inactive
same,outcome,[9],inactive
same,outcome,[8],inactive
same,outcome,[6],inactive
C=CC(=O)OCCCC,outcome,[1],inactive
same,outcome,[2],inactive
same,outcome,[3],inactive
same,outcome,[4],inactive
same,outcome,[5],inactive
same,outcome,[8],inactive
same,outcome,[6],inactive
same,outcome,[7],inactive
O=CCc1ccccc1,outcome,[1],inactive
same,outcome,[2],inactive
same,outcome,[3],inactive
same,outcome,[4],inactive
same,outcome,[5],inactive
same,outcome,[6],inactive
same,outcome,[7],inactive
C[Si](C)(C)O[Si](C)(C)C,outcome,[1],inactive
same,outcome,[3],inactive
same,outcome,[4],inactive
same,outcome,[5],inactive
same,outcome,[8],inactive
same,outcome,[6],inactive
same,outcome,[7],inactive
CC(C=O)Cc1ccc(C(C)(C)C)cc1 (stereo not given),outcome,[1],inactive
same,outcome,[3],inactive
same,outcome,[4],inactive
same,outcome,[9],inactive
same,outcome,[5],inactive
same,outcome,[8],inactive
same,outcome,[6],inactive
same,outcome,[7],inactive
Cc1ccc(N)c(S(=O)(=O)O)c1,outcome,[1],inactive
same,outcome,[2],inactive
same,outcome,[4],inactive
same,outcome,[9],inactive
same,outcome,[8],inactive
same,outcome,[6],inactive
same,outcome,[7],inactive
COC(C)(C)CC(C)=O,outcome,[1],inactive
same,outcome,[2],inactive
same,outcome,[4],inactive
same,outcome,[9],inactive
same,outcome,[8],inactive
O=C1OC[C@H](Cc2cccc(O)c2)[C@H]1Cc1cccc(O)c1,outcome,[1],inactive
same,outcome,[2],inactive
same,outcome,[8],inactive
same,outcome,[6],inactive
same,outcome,[7],inactive
C=COCCOCCOC=C,outcome,[1],inactive
same,outcome,[2],inactive
same,outcome,[9],inactive
same,outcome,[5],inactive
same,outcome,[7],inactive
C[Si]1(C)O[Si](C)(C)O[Si](C)(C)O1,outcome,[1],inactive
same,outcome,[2],inactive
same,outcome,[7],inactive
C1CCOC1,outcome,[1],inactive
same,outcome,[2],inactive
same,outcome,[4],inactive
same,outcome,[9],inactive
same,outcome,[7],inactive
OC[C@H]1O[C@@H](Oc2ccc(O)cc2)[C@H](O)[C@@H](O)[C@@H]1O,outcome,[1],inactive
same,outcome,[3],inactive
same,outcome,[4],inactive
same,outcome,[5],inactive
same,outcome,[8],inactive
same,outcome,[6],inactive
same,outcome,[7],inactive
CCN(CC)C(=O)N(CC)CC,outcome,[1],inactive
same,outcome,[3],inactive
same,outcome,[4],inactive
same,outcome,[5],inactive
same,outcome,[6],inactive
CN(C)C(=O)Nc1ccc(Oc2ccc(Cl)cc2)cc1,outcome,[1],inactive
same,outcome,[3],inactive
same,outcome,[4],inactive
same,outcome,[5],inactive
same,outcome,[8],inactive
same,outcome,[6],inactive
same,outcome,[7],inactive
Cc1c(C2(c3cc(Br)c(O)c(Br)c3C)OS(=O)(=O)c3ccccc32)cc(Br)c(O)c1Br,outcome,[1],inactive
same,outcome,[2],inactive
same,AC50,[4],37.1 µM (active)
same,outcome,[9],inactive
same,AC50,[5],28.4 µM (active)
same,outcome,[6],inactive
same,outcome,[7],inactive
C=C[Si]1(C)O[Si](C)(C=C)O[Si](C)(C=C)O[Si](C)(C=C)O1 (stereo not given),outcome,[1],inactive
same,outcome,[3],inactive
same,outcome,[4],inactive
same,outcome,[9],inactive
same,outcome,[6],inactive
same,outcome,[7],inactive
